Compound activity from PubChem BioAssay.
The list is not random: actives were taken first. Their share in the collection is about 27%.
Cav3 T inh = Cav3.2 calcium influx blockers – cell-based, Fluo-4 calcium fluorescence, FDSS, MLSMR library, primary screen | Voltage-dependent T-type calcium channel subunit alpha-1H (Homo sapiens), O95180 | Cav3.2-expressing cells; stronger effect = lower value | B-score at 10 µM | 100,000 tested, 4% active | AID 449739, 2010;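 active means single-dose well whose peak fluorescence ratio is a statistical outlier from its plate by either plate-standardised score or position-corrected B-score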
CYP2C19 act = human CYP2C19 activators, primary screen, biochemical, luminescence. activation factor at 5 µM. 96,000 tested, under 10 active. Cytochrome P450 2C19 (Homo sapiens), P33261. recombinant CYP2C19, luciferin-H EGE luminescence; stronger effect = higher value; 0 = fully inhibited enzyme, 1 = untreated enzyme;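 active means activation factor of at least 2 at 5 µM in the primary screen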
CYP2C9 activ = human CYP2C9 activators, primary screen, biochemical, luminescence; 96,000 tested, 1.4% active; activation factor at 5 µM; recombinant CYP2C9, luciferin-H conversion; stronger effect = higher value; factor 1 = untreated enzyme, 0 = blocked;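 active means activation factor of 2 or more for CYP2C9 at a 5 µM dose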
CYP2C19 inh = blockers of cytochrome P450 2C19 activity – biochemical, luminescence, ADME assay, primary screen | P33261 | CYP2C19 Supersomes, luciferin-H EGE luminescence, 30 min | inhibition, % at 5 µM | 96,000 tested, 21% active | AID 778, 2007;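 active means CYP2C19 inhibition above a set limit at 5 µM in the primary screen, cut at about 50% in these data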
Pyk2 oligo antag = antagonists of Pyk2 self-association, primary screen, Q293 cells, FERM NanoBiT luminescence, HTS | stronger effect = lower value | z-score (the deposit names both 25 µM and 10 µM) | 99,000 tested, 0.83% active | AID 1347419, 2020;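 active means Z-score of -3 or lower, scaled per plate to the spread of control and sample wells; inactive means z-score above -3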;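 further: negative z-score means lost luminescence so less FERM oligomerization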
Target sequence (Q14289 whole entry, looked up): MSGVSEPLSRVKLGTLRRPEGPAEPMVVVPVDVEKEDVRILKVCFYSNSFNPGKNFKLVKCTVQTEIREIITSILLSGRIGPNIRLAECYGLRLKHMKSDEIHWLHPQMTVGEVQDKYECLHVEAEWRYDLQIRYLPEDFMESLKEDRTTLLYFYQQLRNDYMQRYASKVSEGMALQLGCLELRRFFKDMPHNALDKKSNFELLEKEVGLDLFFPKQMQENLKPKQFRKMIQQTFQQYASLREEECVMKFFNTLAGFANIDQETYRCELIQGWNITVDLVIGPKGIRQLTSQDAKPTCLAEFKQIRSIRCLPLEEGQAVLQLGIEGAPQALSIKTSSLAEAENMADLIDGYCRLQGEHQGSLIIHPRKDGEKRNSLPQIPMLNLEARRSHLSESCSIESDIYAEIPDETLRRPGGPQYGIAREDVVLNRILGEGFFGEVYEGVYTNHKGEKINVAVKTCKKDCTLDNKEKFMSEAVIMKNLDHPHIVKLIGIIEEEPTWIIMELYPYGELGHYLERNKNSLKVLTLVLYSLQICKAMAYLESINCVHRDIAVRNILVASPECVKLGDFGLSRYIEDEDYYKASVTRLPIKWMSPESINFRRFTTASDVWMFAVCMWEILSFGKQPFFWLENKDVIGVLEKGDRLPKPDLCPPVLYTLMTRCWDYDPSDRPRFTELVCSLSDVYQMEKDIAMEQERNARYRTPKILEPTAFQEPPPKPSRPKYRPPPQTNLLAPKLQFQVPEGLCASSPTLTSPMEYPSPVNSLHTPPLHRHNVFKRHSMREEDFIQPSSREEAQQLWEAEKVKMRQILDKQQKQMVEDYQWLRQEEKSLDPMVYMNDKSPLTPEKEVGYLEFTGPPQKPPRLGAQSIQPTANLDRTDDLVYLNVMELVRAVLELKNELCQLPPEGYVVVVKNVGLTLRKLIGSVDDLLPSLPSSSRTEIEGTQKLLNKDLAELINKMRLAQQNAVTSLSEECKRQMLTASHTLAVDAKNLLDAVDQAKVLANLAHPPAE
CYP2C9 inh = blockers of cytochrome P450 2C9 activity – biochemical, luminescence, ADME assay, primary screen | 96,000 tested, 20% active | AID 777, 2007 | CYP2C9 Supersomes, luciferin-H conversion | inhibition, % at 5 µM;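 active means blocking of liver enzyme CYP2C9 beyond about 50% at 5 µM, limit read from the data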
A number is an active result; 0 = inactive; - = not tested or not shown.

SMILES	Cav3 T inh	CYP2C19 act	CYP2C9 activ	CYP2C19 inh	Pyk2 oligo antag	CYP2C9 inh
Cn1c(CC(=O)Nc2ccccc2)nnc1SCCOc1ccccc1	-	0	0	0	0	0
Cc1ccccc1NC(=O)CSc1ccsc1[N+](=O)[O-]	-	-	-	-	0	-
Cc1ccccc1NC(=O)CSc1nc(N2CCCCC2)nc(N2CCCCC2)n1	0	0	0	0	0	0
COc1ccc(C(=O)c2nc3c(n2O)CCCCC3)cc1	0	0	0	0	0	0
COCCn1c(SCC(=O)Nc2nc(C)c(Cl)cc2Cl)nc2ccccc21	0	0	0	96.2	0	0
Cc1ccc(NC(=O)C2CCCN(S(=O)(=O)c3cccs3)C2)cc1 (stereo unspecified)	0	0	0	0	0	0
COc1ccc(NC(=O)CNS(=O)(=O)c2cccs2)cc1	0	0	0	53.3	0	0
CCOC(=O)c1oc2cc(O)c(CC)cc2c(=O)c1-c1ccc2c(c1)OCCO2	0	0	0	0	-	99
Cc1cc(NC(=O)c2noc3c2CCCC3)nn1Cc1ccc(Cl)cc1	-4.8	0	0	0	0	0
CC(=O)Nc1ccc(N2CCCCC2)c(C(=O)Nc2cccc(C)c2)c1	0	0	0	50	0	57
COc1ccc(Br)cc1/C=C/C(=O)Nc1ccc(C)cc1	-	-	-	-	0	-
CC(Cc1cccs1)NC(=O)Nc1cccc(Cl)c1 (stereo unspecified)	-	0	0	66	0	0
COc1ccc(N2CCN(C(=O)CNC(=O)Cn3c(C)cc4ccccc4c3=O)CC2)cc1	0	0	0	0	0	0
Cc1ccc(-c2noc(CCC(=O)NCCCN3CCN(c4ccc(F)cc4)CC3)n2)cc1	0	0	0	57	0	70
CC(C)(C)c1ccc(OCC(=O)NNC(=O)Cc2cccs2)cc1	-	0	0	0	0	0
Cc1cc2nc(SCCOC(=O)Nc3ccc(Cl)cc3)nc(C)c2cc1C	0	0	0	0	0	0
CSCCC(NC(C)=O)C(=O)Oc1ccc2c3c(c(=O)oc2c1)CCCC3 (stereo unspecified)	0	0	2.8	0	0	0
O=c1c2cc(N3CCOCC3)ccc2[nH]c(=S)n1CC1CCCO1 (stereo unspecified)	0	0	0	0	0	62
CC(=O)C1=C(C)NC(SCC(N)=O)=C(C#N)C1c1cccnc1 (stereo unspecified)	0	0	0	0	0	0
O=C(Cn1cnc2c(nnn2Cc2ccccc2F)c1=O)NCc1ccco1	-	0	0	0	0	0
CN(C)c1nc(-c2ccccc2)nnc1C(F)(F)F	0	0	0	0	0	0
COc1ccccc1N1CCN(C(=O)c2ccccc2Oc2ccccc2)CC1	-4.7	0	0	74	0	75
CCCCNC(=O)CSc1cc(=O)n(C)c2ccccc12	0	0	0	0	0	0
N#Cc1c(NC(=O)CSc2ccccn2)oc(-c2ccccc2)c1-c1ccccc1	-6.4	0	0	0	0	86
Cc1cccc(NS(=O)(=O)c2ccc(NC(=O)CN(c3cc([N+](=O)[O-])ccc3C)S(C)(=O)=O)cc2)c1	-	-	-	-	0	-
SMILES	Cav3 T inh	CYP2C19 act	CYP2C9 activ	CYP2C19 inh	Pyk2 oligo antag	CYP2C9 inh
COCCOC(=O)C1=C(N)OC2=C(C(=O)CCC2)C1c1cccnc1 (stereo unspecified)	0	0	0	60.9	0	0
COc1ccc2cc(C)c3nnc(SCC(=O)Nc4nc(-c5ccccc5)cs4)n3c2c1	0	0	0	0	0	0
O=C(N1CCOCC1)N(CCN1CCOCC1)Cc1cccc(Cl)c1	0	0	0	0	0	0
CCN1C/C(=C\c2cccc(C)c2)c2nc3ccccc3c(C(=O)O)c2C1	0	0	0	0	-	0
Cc1c(Br)c([N+](=O)[O-])nn1CC(=O)N1CCCc2ccccc21	0	0	0	0	0	0
CC1=C(C(=O)OC(C)C)C(c2ccccc2Cl)CC(=O)N1 (stereo unspecified)	0	0	0	87	0	0
O=C(CCCn1ncn2c(cc3occc32)c1=O)N1CCc2ccccc2C1	0	-	-	-	0	-
N#Cc1c(NC(=O)c2ccccc2Cl)n(Cc2ccccc2)c2nc3ccccc3nc12	-	-	-	-	0	-
CC(=O)Nc1ccccc1N(C)S(=O)(=O)c1ccc(C)cc1	0	0	0	0	0	0
O=C(O)c1ccc(C(=O)Nc2cccc(NC(=O)C3CCCO3)c2)cc1 (stereo unspecified)	0	0	0	0	0	0
CCCCNC(=O)CSc1nc2cc(OC)c(OC)cc2c(=O)n1Cc1ccc(OC)cc1	0	0	0	0	0	68
COc1ccc(-n2c(C)c(C(C)=O)c3cc(O)ccc32)cc1	0	0	0	89.7	0	61.3
CCc1nc2cc(Cl)c(Cl)cc2[nH]1	0	0	0	59.3	0	0
